Legend:
Test in all cases: PBM binding z-score (relative to random genomic background probes); higher = stronger binding; sequences stand for … in GC…GCGATTGACAGCGTAGAATGAAGG
[1] = test system: PPARg:RXRa DBDmut IVT, anti-RXR (DBD mutation: RXRa K156A/R161A, NR concentration 270 nM, RXRa partner concentration 90 nM)
Procedure, shortened: (§1)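 Custom Agilent 4×180K protein-binding microarrays carried double-stranded probes, each with a 34-nt variable region. These regions held direct-repeat seeds, single-nucleotide variants, half-site ablations and random human genomic background sequences. Ligand-free nuclear receptor dimers were incubated on the arrays for 1 h, antibodies against each partner (one per run) detected binding, and scanned fluorescence was regression-normalized. Binding z-scores take the random background probes as reference.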

[2] = test system: PPARg:RXRa IVT, anti-PPARg (NR concentration 270 nM, RXRa partner concentration 90 nM)
Procedure, shortened: as §1

[3] = test system: PPARg DBDmut:RXRa IVT, anti-PPARg (DBD mutation: PPARg1 K132A/R137A, NR concentration 270 nM, RXRa partner concentration 90 nM)
Procedure, shortened: as §1

[4] = test system: PPARg DBDmut IVT, anti-PPARg (DBD mutation: PPARg1 K132A/R137A, NR concentration 270 nM)
Procedure, shortened: as §1

[5] = test system: PPARg homodimer (NR concentration 180 nM)
Procedure, shortened: as §1

[6] = test system: PXR:RXRa (NR concentration 270 nM, RXRa partner concentration 90 nM)
Procedure, shortened: as §1

[7] = test system: PXR homodimer (NR concentration 270 nM)
Procedure, shortened: as §1

[8] = test system: RARa:RXR (NR concentration 270 nM, RXRa partner concentration 90 nM)
Procedure, shortened: as §1

[9] = test system: RARa homodimer (NR concentration 270 nM)
Procedure, shortened: as §1

[10] = test system: RARb:RXRa (NR concentration 270 nM, RXRa partner concentration 90 nM)
Procedure, shortened: as §1

Sequence	PBM binding z-score [1]	PBM binding z-score [2]	PBM binding z-score [3]	PBM binding z-score [4]	PBM binding z-score [5]	PBM binding z-score [6]	PBM binding z-score [7]	PBM binding z-score [8]	PBM binding z-score [9]	PBM binding z-score [10]
TCTCGGAGGACACGCAAGGTCAGAGCTCGACATC	1.62	1.03	-0.531	-0.649	0.657	2.67	0.389	2.61	0.379	3.4
ATCTCTAGATAACAAGTTCAGTGAAAGAGAGGAC	-0.504	0.236	0.623	0.272	0.186	1.26	1.72	0.0962	0.589	1
TATCGGAGGACACGAAGGTCAGAGCTTTCCAGAG	0.135	1.54	-0.485	-0.6	1.67	1.9	1.2	2.05	0.593	3.22
CCTACTGGGCCAATGGTCATTGATTCCAATGCTC	3.79	4.11	0.147	-0.523	-0.104	-0.581	-0.689	-0.388	-0.588	0.311
CCGACTGGGGCAGAAAGGTTACCAGACCATCCGG	1.28	2.02	-0.764	-1.01	0.446	0.737	-0.356	1.47	-0.579	1.89
ATACCAAGGTAATCGTGAGGTCGTTGATACTAAC	0.339	0.661	0.385	0.929	0.827	2.55	1.36	2.06	-0.0819	1.07
ACTAGCAGGCCAAGTTTGGGTCCCTCAAACAAAG	0.359	-0.00665	-1.13	-1.25	-0.378	-0.465	-0.57	-0.00931	-0.776	0.3
AGTCAAAGTCCACTAGGTAACGTAAGATTCAGCT	1.22	1.83	0.418	0.228	0.527	-0.372	0.0413	-0.205	0.764	1.44
ATACCTAGGTGATCGTGAGGTCGTTGATACTAAC	1.24	1.46	0.324	0.924	0.783	2.64	2	2.04	0.311	1.09
TCTTGTAGATCACTAGAGGTTAAGAAAGTGCGCT	1.81	1.16	1.46	0.897	0.0426	3.04	0.56	1.74	0.205	1.03
CAGGCTAGGTCAGGGCCAGTATAGGAGGAACGTT	1.77	2.27	-0.979	-1.24	0.901	0.235	-0.157	0.946	0.278	3.6
GATACAGGGTCAGCAAGAGGCCAGAGTATGGAAA	0.915	2.6	-0.173	-0.37	1.98	3.23	0.0143	4.07	0.301	4.18
CCTAGTTGGTTAGGAGGTCACACACCGGATATGA	1.46	3.63	0.832	1.05	4.26	4.03	1.84	4.45	1.79	3.42
AGAACAAGGGCAATGAGTTGATAGCACGGGTGGC	2.52	1.75	0.287	-0.527	0.058	0.978	4.14	0.000148	-0.325	2.2
TCGAGTAGGTTAGTCGGGGCATTCATCCAACATA	2.52	2.11	0.0178	-0.145	0.384	0.279	0.0478	0.5	-0.336	0.665
TCAGACAGGTGAAGGAAACTCAGGTACGCAGTCG	2.96	0.598	0.181	-0.163	0.667	0.502	0.224	0.564	0.502	0.976
TCTCGGAGGACACGAAGGTCAGAGTTTTCCAGAG	1.44	1.35	-0.952	-0.619	1.53	2	1.37	2.07	0.114	3.32
TCATATAGTTAAATGCTAGGTGAAAGTCCGATCT	2.22	0.879	0.746	1.69	1.11	0.631	0.356	0.763	1.49	0.272
TGAATGAGGTTAAAGACCAGGGAACGTGGCGTCG	1.75	2.7	1.19	0.401	0.683	1.08	-0.0383	2.17	0.0679	1.84
CCAGACAGGTTAAAGGTAACTCAGTCTGGTACGC	0.728	1.86	-0.35	-0.757	1.24	2.15	-0.196	3.52	0.287	1.69
GATACAGGGTCAAGGCCAGAGGACGCGTATTGAT	2.29	3.97	0.837	0.968	2.75	3.68	0.296	4.56	1.16	4.44
AGTCAAAGTTCACTAGGTAACGTACGATTCAGCT	3.29	5.13	1.36	1.27	3.23	4.37	3.12	3.45	1.53	4.71

Sequence	PBM binding z-score [1]	PBM binding z-score [2]	PBM binding z-score [3]	PBM binding z-score [4]	PBM binding z-score [5]	PBM binding z-score [6]	PBM binding z-score [7]	PBM binding z-score [8]	PBM binding z-score [9]	PBM binding z-score [10]
GATACAGGGTCAGCTAGAGGCCAGAGAATGGAAA	1.5	2.31	0.246	-1.1	2.84	3.34	0.000802	4.73	0.734	4.34
CGTCGAAGGTCAAAGGTCAGTGAAGAGATGACGG	3.46	5.8	1.49	1.99	5.11	7.05	1.1	8.65	2.42	5.92
TCTCGGAGGACACGAAAGGTCAGAGTTCGACATC	1.62	1.81	-0.309	-0.696	3.27	4.98	3	5.55	1.69	4.16
TCTAGCAGGCCAGAGGGTCACTAAAGAGGTACGG	0.806	0.475	-0.497	-1.37	0.659	1.14	-0.609	1.8	-0.574	2.05
TCGAGTAGGTTACCAATGGGGCATTGAGCTTTCT	3.4	2.69	-0.293	-0.233	-0.0976	0.039	-0.707	0.00376	-0.988	0.917
ACTAGCACGCCAAGTTTGGGTCACTCAAACAAAG	-0.764	0.325	-0.643	-0.578	0.00723	0.524	-0.537	0.981	-0.534	1
ACTAGCAGGCCAAGTATGGGTCACTCAAACAAAG	1.16	1.82	-0.278	-0.249	0.52	0.911	-0.49	1.85	-0.747	1.58
TCCTATAGGTAATACAGGTGAAAGTCGGCATCTA	2.84	2.12	0.665	0.687	0.164	0.43	-0.159	0.537	0.724	0.581
AGAATGAGGTTATTAAGATCGGGGAATTGCGGTC	2.65	2.39	0.666	-0.0579	0.639	1.23	0.366	1.26	0.527	1.37
ATCGAAAGGTCGAGGTGAGTGTAGAGAAAGGGAA	0.382	2.47	0.918	-0.292	2.56	3.28	0.73	3.41	1.1	3.97
TCTAGTTGGTCACGGAGGTCAAACACGACGGGTA	2.37	3.95	0.658	0.77	3.43	5.11	2.87	5.16	1.13	3.9
ATATGTAGGTTTAGGGTCATTCAGGTTGGTTCGC	2.89	3.81	1.35	1.25	2.95	5.07	4.08	4.48	2.17	2.79
TATACAGGGTCAAAGGCCAGATTACGAATGTCGA	2.17	4.84	2.19	3.09	2.87	4.54	0.853	6.01	1.67	4.43
CGTCCAAGGTCAGAGACGTCAGTGAATGCCGAGT	2.2	1.74	-0.306	-0.0249	1.43	2.14	0.599	2.75	0.197	4.37
ATTCAAAGTTCAGGACGAGGTAACGTAAAGCACG	-0.268	1.33	1.03	0.76	1.93	2.95	1.44	3.01	0.385	4.19
TTACCAAGGTGAAACGTCGTTGATGCACGCCTTG	3.12	2.95	0.206	0.358	0.178	-0.0159	-0.972	0.592	-0.282	1.62
TAGCCTAGGTCATGCAGGGGCCAGTATAGAAAGC	1.42	2.59	-0.359	-0.442	1.36	2.18	-0.721	3.39	-0.25	3.85
AGAATGAGGTTATACGTGGATCAGGGAAGAAAGT	3.62	2.12	1.26	0.938	1.69	1.17	0.993	1.89	0.612	1.55
CGAACTAGGTCAAGGTCAAAGTCGGTTTGTGCCA	8.45	8.59	3.32	1.2	4.39	5.28	2.59	5.41	1.57	4.93
TCTTGTAGACCAGCAGGTTAAGAAAGCTGGCCAA	1.63	0.1	-1.37	-0.977	-0.0673	0.0995	-0.534	0.371	-0.568	0.179
GCTTGTAGATCAAGATTAAGAAAGACTAAGCTAA	0.366	-0.13	0.0686	0.0924	-0.256	-0.671	-0.582	-0.252	-0.194	-0.426
ATCGAAAGGTCGTGTGGTGAGTATACAGAAAGGC	0.568	1.69	2.41	1.23	2.3	3.25	0.999	3.74	1.51	3.6
